Compounds with a hit are over-represented: about 8.3% of the library has one in this group of screens.
Giardia FBPA inh: qHTS Assay for Inhibitors of Fructose-1,6-bisphosphate Aldolase from Giardia Lamblia; purified Giardia FBPA; Potency, µM (titrated, usually from 59.6 µM), actives largely listed as inhibitors; 290,000 compounds, 0.71% hits; AID 2451, 2010; note: nearly all actives have a fitted effect of over 55% in size
Target sequence (A8B2U2 whole entry, looked up): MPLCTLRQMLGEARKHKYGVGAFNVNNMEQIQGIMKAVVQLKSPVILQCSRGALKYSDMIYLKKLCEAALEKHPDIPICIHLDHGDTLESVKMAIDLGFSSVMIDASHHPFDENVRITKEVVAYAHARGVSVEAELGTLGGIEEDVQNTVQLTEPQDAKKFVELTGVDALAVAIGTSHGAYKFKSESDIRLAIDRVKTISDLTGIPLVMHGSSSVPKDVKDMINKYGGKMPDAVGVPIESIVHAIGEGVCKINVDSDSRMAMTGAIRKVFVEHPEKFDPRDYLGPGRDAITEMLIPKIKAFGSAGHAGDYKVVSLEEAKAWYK
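40 nM FBPA preincubated 10 min at RT with compound (up to 57.5 uM final), then substrate plus GAPDH/TPI/NAD/arsenate coupling and diaphorase/resazurin added. Fluorescence read after 20 min at RT, 525/598 nm.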
FMDV inh: High Throughput Screening for Foot and Mouth Disease Virus Antivirals. FMDV antiviral cell-based qHTS. Potency, µM (highest dose often 57.9 µM), most hits filed as inhibitors. 410,000 compounds, 1.2% hits; calls by dose curve; tested in HEK293T cells; note: read-out not given here; nearly all actives have a fitted effect of over 45% in size
HCV inhibitor: qHTS Assay for Inhibitors of Hepatitis C Virus (HCV); 340,000 compounds, 3.4% hits; Potency, µM (series often up to 41.8 µM), actives largely listed as inhibitors; Huh7.5.1 HCVcc-Cre infection, luciferase reporter, 44 h
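Cells seeded at 1,000/well and cultured 4 h, then compounds added followed by HCVcc-Cre virus (~0.5 moi). After 44 h further culture, luciferase substrate was added, plates held 15 min at room temperature, and luminescence read for 15 sec.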
Marburg entry inh: qHTS for inhibitors of binding or entry into cells for Marburg Virus. Potency, µM (doses to about 37.8 µM), usual class: inhibitors. AID 540276, 2011. Marburg virus pseudotyped entry inhibition, cell reporter. 300,000 compounds, 1.8% hits; calls by dose curve; tested in HEK293 cells
HCMV antiviral: qHTS Assay for inhibitors of the human cytomegalovirus (HCMV). HFF cells, HCMV-luciferase reporter, 72 h; active compounds read low. activity change, negative = inhibition, % at 57.5 µM. 410,000 compounds, 4.5% hits. AID 1259415, 2018; in the data active = activity change below about -60%; inconclusive = no clear call, values can overlap the other calls; inactive = above about -39%
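Cell-based, HFFs, 1000 cells/well, 16 h 37C; cpds in DMSO + HCMV-luc, MOI 1 PFU/cell; 72 h 37C; OneGlo luminescence after 5 min RT; norm. to buffer vs Salinomycin 10uM.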
Lassa entry inh: qHTS for Inhibitors of binding or entry into cells for Lassa Virus; Potency, µM (top dose mostly 37.9 µM), usual class: inhibitors; Lassa virus pseudotype entry inhibition, cell reporter; 300,000 compounds, 1.2% hits; calls by dose curve; tested in HEK293 cells; note: nearly all actives have a fitted effect of over 50% in size
A number is an active result; i = inactive; ? = inconclusive; nt = not tested or not shown; [ ] = remark or other dose. Unless noted, calls come from the whole dose curve; as a rule, active = well fitted curve in the direction sought with a large enough effect; inconclusive = small, poorly fitted or top-dose-only effect, or another doubt; inactive = no such curve, though single readings can be large; an effect the other way counts as inactive or inconclusive.

SMILES	Giardia FBPA inh	FMDV inh	HCV inhibitor	Marburg entry inh	HCMV antiviral	Lassa entry inh
COc1ccc(/C(O)=C2\C(=O)C(=O)N(CCN3CCOCC3)[C@H]2c2ccccn2)cc1	nt	nt	nt	i	nt	nt
CC1CCCC(C)N1/N=C/c1c[nH]c2ccc(Br)cc12 (centres undefined)	i	i	i	?	-78	i
Cc1nc2ccc(Br)cn2c(=O)c1Cl	i	4µM	i	i	i	i
Cc1ccc(-c2[nH]c3ccccc3c2SCCNC(=O)c2ccc(S(=O)(=O)N(C)C)cc2)cc1	nt	i	nt	?	i	?
CCc1ccc2n(-c3ccc(OC)cc3)c([S-])c(C(=O)Nc3cc(C)cc(C)c3)[n+]2c1	i	i	i	i	i	i
CC(C)(C)C(=O)N1CCN(c2ncnc3scc(-c4ccccc4)c23)CC1	i	i	?	?	-70	?
Cc1cc(C)nc(/N=C(\N)Nc2ccc(S(=O)(=O)O)cc2)n1	i	i	i	i	i	i
C/C(=N\Nc1nc(C)cc(-c2ccccc2)n1)c1cccc(N)c1	i	i	6.31µM	nt	i	nt
CC(=O)c1cccc(Nc2nc(-c3cccnc3)cs2)c1	i	i	?	?	i	?
O=[S+]1([O-])C[C@H](N2CC[C@@H](O)C2)[C@H](COCc2ccccc2)N1	nt	nt	nt	nt	nt	i
C[C@@H]1[C@@H](c2ccccc2)Oc2c(Cl)cccc2S(=O)(=O)N1Cc1cccc(F)c1	nt	nt	nt	nt	nt	i
Cc1ccc(CNC(=O)C(C)n2c(=O)cc(-c3ccccc3)c3c(C)nn(C)c32)cc1 (centres undefined)	nt	i	nt	nt	i	i
CCOc1ccc(NC(=O)COc2ccc(C(=O)NCCc3ccccc3)cc2)cc1	i	i	i	i	-81	?
COCCSc1ccccc1C(=O)Nc1cc([N+](=O)[O-])ccc1OC	i	i	7.9µM	nt	i	nt
CCCCN1C(=O)C(CC(=O)NC2CCCC2)CC(C(=O)N2CCOCC2)=C1C (centres undefined)	nt	39.8µM	nt	nt	i	nt
Brc1cccc(Nc2nc(-c3cccnc3)cs2)c1	i	i	10µM	i	i	?
COCCCNc1nc2c(c(=O)n(C)c(=O)n2C)n1Cc1cccc(OC)c1	i	?	?	i	i	i
CCc1ccc(N2C(=O)N(CC(=O)C(C)(C)C)c3ccccc3S2(=O)=O)cc1	nt	?	nt	nt	i	i
CCOC(=O)CSc1nc2c(c(=O)[nH]c(=O)n2C)n1Cc1ccccc1	i	i	2.82µM	nt	i	nt
Cc1cc(C(C)(C)C)oc1C(=O)N1CCN(C(=O)c2oc(C(C)(C)C)cc2C)CC1	i	?	i	i	-66	nt
Cn1cc(CN2CCC(C3(c4ccccn4)NC(=O)N(CC4CCCO4)C3=O)CC2)c2ccccc21 (centres undefined)	nt	i	nt	nt	nt	nt
Cc1[nH]c2ccccc2c1C(=O)CSc1nc2ncc(Cl)cc2[nH]1	i	i	i	i	-62.3	?
CCc1ccccc1NC(=O)CNC(=O)c1n[nH]c(=O)c2ccccc12	nt	25µM	i	nt	i	nt
CN(C)/C=N/c1ncc(C(=O)c2ccccc2)s1	i	i	i	i	i	?
CC(C)C(=O)N[C@H]1CCCN1C(=O)/C=C\c1ccccc1	i[12.9 µM]	nt	nt	i	nt	nt
SMILES	Giardia FBPA inh	FMDV inh	HCV inhibitor	Marburg entry inh	HCMV antiviral	Lassa entry inh
CCOc1ccc(NC(=O)c2c(C)nn(-c3ccc(F)cc3)c2-n2cccc2)cc1	nt	i	nt	nt	i	?
CC(NC(=O)CN1C(=O)NC2(CCCCCC2)C1=O)c1ccccc1 (centres undefined)	nt	i	?	?	-61	i
COC(=O)C1CCN(c2csc3ccc(Cl)cc3c2=O)CC1	nt	i	nt	nt	i	i
O=C(NCc1nc(-c2ccc(C(F)(F)F)cc2)no1)Nc1ccc(OC(F)(F)F)cc1	i	i	?	?	-97	?
Cc1ccccc1C(=O)Nc1cccc(C(=O)OCc2cc(=O)n3c4c(sc3n2)CCCC4)c1	nt	i	nt	nt	i	?
Cc1cc(C)c2nc(N(CCCN(C)C)C(=O)c3ccc(S(=O)(=O)N4CCCCCC4)cc3)sc2c1	nt	i	11.2µM	?	?	?
COC(=O)c1ccc(C)c(NC(=O)c2c(-c3ccccc3)noc2C)c1	i	nt	i	i	i	i
Cc1cc(-c2ccccc2)nc(N/N=C/c2ccccc2F)n1	?	i	?	?	i	?
O=C(Nc1ccccc1F)Nc1ccccc1F	i	i	i	nt	i	nt
OCC[C@@H]1C[C@H](O)[C@@H](O)[C@@]2(OCCc3cc(C(F)(F)F)ccc32)O1	nt	nt	nt	nt	i	nt
CCOP(=O)(c1ccc(N(C)C)cc1)C(O)c1ccccc1 (centres undefined)	i	i	i	?	-83	i
COc1ccc(-c2ccc(C)cc2)cc1C1C2C=CCC(C)C2C(=O)N1Cc1ccccc1 (centres undefined)	i	nt	nt	nt	nt	nt
CN(CC(=O)Nc1ccc(C#N)cc1)Cc1ccc(Cl)cc1	i	nt	i	i	i	?
O=c1[nH]c(=O)n(Cc2ccccc2)c(O)c1/C=C1\C=Nc2ccccc21	i	i	i	i	i	?
COc1cc2[nH]c(=O)n(CCC(=O)N3CCN(c4cc(Cl)ccc4C)CC3)c(=O)c2cc1OC	i	?	?	?	-64	i
OC[C@H]1O[C@H](n2cnc3c(NC4CCCC4)nc(Cl)nc32)[C@@H](O)[C@@H]1O	i	i	nt	nt	nt	nt
Cc1ccc(CNC(=O)c2c(Nc3ccccc3C)sc(C(=O)c3ccc(F)cc3)c2N)cc1	nt	i	nt	nt	-75.5	?
CCCN(CC(=O)Nc1ccccc1C)C(=O)c1ccc2ccccc2n1	nt	i	i	?	i	i
COc1ccc(OC)c(NC(=O)Nc2c(C)n(C)n(-c3ccccc3)c2=O)c1	nt	i	nt	i	i	i
CCN(CC)c1ncnc2c1ncn2Cc1c(Cl)cccc1Cl	i	i	13µM	?	i	?
CCN(C(=O)c1cnc(NC(C)C)cc1C(F)(F)F)c1ccc(Cl)cc1Cl	i	i	10µM	?	i	?
COc1cccc(NC(=O)C(=O)NCC2CCCN2S(=O)(=O)c2ccccc2)c1 (centres undefined)	nt	i	11.2µM	?	i	?
N#C/C(=C\c1cn[nH]c1-c1ccccc1)C(=O)NC1CCCCCC1	i	i	25µM	?	i	i
N/N=C/C(=N\Nc1ccc(Cl)cc1)C(=O)c1ccncc1	i	?	22µM	?	i	?
CCOC(=O)c1cc(C#N)c(C)nc1N(CC)CC	i	i	?	i	i	5.6µM
CC(C)c1cc(C(C)C)c(S(=O)(=O)Nc2cccc3cccnc23)c(C(C)C)c1	i	nt	nt	nt	nt	nt
CC1CCN(S(=O)(=O)c2ccc3c(ccn3CC(=O)NCc3ccc(N(C)C)cc3)c2)CC1	nt	i	nt	nt	i	i
CCN(CC(=O)NCc1cccs1)S(=O)(=O)c1ccc(F)cc1	nt	i	i	i	i	i
COc1cc2c(cc1OC)CN(S(C)(=O)=O)CC2	i	i	i	nt	-85	nt
